# Assay results: the supplement of paper PMC10127200
# Where a name gives a salt, the structure may show the parent alone.
# How the values were obtained:
# Experiment in all cases: Euclidean distance of Cell Painting phenotypic profile (signed KS, 77 features) to DMSO centroid (dimensionless distance); 5 or 10 uM (library dependent); higher = stronger phenotypic change vs DMSO (phenoactivity)
# Details in all cases: 48 h
# 786-O = tested on: 786-O
# Summary of the method: (§1)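 Harmony extracted 77 features from 20X confocal images (9 fields/well) of stained cells, scoring each as a signed Kolmogorov-Smirnov statistic against same-plate vehicle wells. The cells, five cancer lines and a healthy fibroblast line, had received library compounds for 48 h at 10 or 5 uM depending on library, with 0.1% DMSO final. Phenoactivity is the Euclidean distance from each plate-position-corrected, correlation-weighted, top-dose replicate-averaged profile to the median vehicle profile.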
# A549 = tested on: A549
# Summary of the method: as §1
# DU145 = tested on: DU145
# Summary of the method: as §1
# FB = tested on: FB
# Summary of the method: as §1
# HEPG2 = tested on: HEPG2
# Summary of the method: as §1
# OVCAR4 = tested on: OVCAR4
# Summary of the method: as §1
SMILES,Euclidean distance (786-O),Euclidean distance (A549),Euclidean distance (DU145),Euclidean distance (FB),Euclidean distance (HEPG2),Euclidean distance (OVCAR4)
Oc1c(I)cc(Cl)c2cccnc12 [Clioquinol],1.29,1.03,1.05,1.37,0.894,1.24
CC(=O)OCC(CCn1cnc2cnc(N)nc21)COC(C)=O [Famciclovir],1,0.742,0.892,0.846,0.598,1.57
O=[N+]([O-])c1ccc(O)c2ncccc12 [Nitroxoline],2.71,2.74,1.76,1.94,1.71,2.24
C[N+]1(C)[C@@H]2CC[C@H]1C[C@@H](OC(=O)C(O)c1ccccc1)C2 (some centres undefined) [Homatropine Methylbromide],0.885,1.85,1.26,1.47,0.52,0.995
CCOC(=O)[C@H](CCc1ccccc1)N[C@@H](C)C(=O)N1Cc2ccccc2C[C@H]1C(=O)O [Quinapril HCl],1.41,1.16,0.942,1.09,0.483,1.04
CCN(CC)CCOC(=O)c1ccc(N)cc1 [Procaine HCl],0.661,0.741,0.744,0.877,0.478,0.916
COc1ccc(C2CNC(=O)C2)cc1OC1CCCC1 (centres undefined) [Rolipram],1.65,1.51,0.853,0.861,1.13,1.44
CCCCCCCCCC(=O)CC(O)S(=O)(=O)O (centres undefined) [Sodium Houttuyfonate],1.45,0.727,1.5,0.985,1.06,1.66
C[C@@H](Oc1cc(-n2cnc3ccc(CN4CCN(C)CC4)cc32)sc1C(N)=O)c1ccccc1C(F)(F)F,3.44,3.82,4.26,3.6,3.95,2.85
CC[C@H](Nc1ncnc2[nH]cnc12)c1oc2ccccc2c(=O)c1-c1cccc(F)c1 [Tenalisib (RP6530)],0.975,0.66,0.791,1.47,0.466,0.678
CC[C@H]1OC(=O)[C@@](C)(F)C(=O)[C@H](C)[C@@H](O[C@@H]2O[C@H](C)C[C@H](N(C)C)[C@H]2O)[C@](C)(OC)C[C@@H](C)C(=O)[C@H](C)[C@H]2N(CCCCn3cc(-c4cccc(N)c4)nn3)C(=O)O[C@]12C [Solithromycin],1.63,1.89,1.57,1.86,2.27,0.99
Cl.NCCCC[C@H](N)C(=O)O [L-Lysine hydrochloride],0.954,1.04,0.836,0.872,1.27,0.646
CC1CC(OC(=O)C(O)c2ccccc2)CC(C)(C)C1 (centres undefined) [Cyclandelate],1.19,1.12,1.02,0.843,0.782,1.02
CCc1ccc(/C=C2/SC(=S)NC2=O)cc1,0.453,0.809,1.03,1.15,0.771,0.723
